Our source for the growth values is PubChem BioAssay (NCI).

“And” between values parts separate entries of the source, which are not always exact repeats. Equal entries are not always repeated. About 83,000 compounds went through this panel and 20% of them were active in at least one assay; those are over-represented in the sample as a whole.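 Treatment: one concentration, 48 hours, 96-well format. Scoring: percent growth, with anything below 10 considered active.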 The source made the active and inactive calls.

The first assay has as its system LOX IMVI melanoma. Put plainly: NCI-60 one-dose screen, 48 h (100 = growth as untreated, 0 = no growth, -100 = all killed). The conditions noted are these: 10 µM. The method, then:
Growth inhibition of the LOX IMVI human tumor cell line is measured as a screen for anti-cancer activity. Cells are grown in 96 well plates and exposed to the test compound for 48 hours. Compounds are tested at a single concentration, which is 10^-5 M for most compounds. The reported endpoint is percent growth (GI% or GIPRCNT), where numbers from 0 - 100% represent growth inhibition, and numbers from -100% - 0 represent cell death. For example, a value of 40 represents 60% growth inhibition. A value of 0 means no net growth occurred over the course of the experiment. A value of -40 indicates 40% of cells at the beginning of the experiment died by the end of the experiment. A value of -100 means all cells are dead at the end of the experiment.
NCI-60 Human Tumor Cell Lines Screen was performed using the standard one-dose NCI protocol, which is described in more detail at https://dtp.cancer.gov/discovery_development/nci-60/default.htm.
Compounds with GIPRCNT values below 10 were considered active. Activity score was based on GIPRCNT using the following formula: […]
Score is 0 for GIPRCNT values of 100 or above, 50 for GIPRCNT values of 0, and 100 for GIPRCNT values of -100.
For `O=C(Nc1c(Cl)cccc1Cl)Oc1cccc2cccnc12`, the growth was 33.1% (inactive).

Staying with this assay, now noted: 10 µM unless noted.
In the case of `O=C(CC1(O)C(=O)Nc2c(Cl)ccc(Cl)c21)c1ccc(Cl)cc1Cl` (stereo not given), the growth was 100% (inactive).

Turning to `CCC(CCCN(CC)CCc1ccccc1)OC(=O)c1cc(OC)c(OC)c(OC)c1` (stereo not given), the growth was 80.9% (inactive).

For the compound `Cc1cc(N)c2ccccc2[n+]1CCCCCCCCCC[n+]1c(C)cc(N)c2ccccc21`, the growth is -73% (active) and 37.4% (inactive).

For `CN(Cc1cnc2nc(N)nc(N)c2n1)c1ccc(C(=O)NC(CCC(=O)O)C(=O)O)cc1` (stereo not given), the growth is 13.2% (inactive).

As to `CCOc1ccc(-c2nc3ccc(-c4nc5ccc(N6CCN(C)CC6)cc5[nH]4)cc3[nH]2)cc1`, the growth is -88% (active).

For `O=C(Nc1ccc(F)cc1)ON=C1CCCCC1`, the growth was 88.2% [100 µM] (inactive).

In the case of `NC(=S)N/N=C\c1nccc2c(C(F)(F)C(F)(F)C(F)(F)F)cccc12`, the growth is 4.13% (active).

Consider `N#CSCc1ccc(Cl)c(CSC#N)c1`, for which the growth is 19.9% (inactive).

Take `CN(C)c1ccc(C(=C2C=CC(=[N+](C)C)C=C2)c2ccc(N(C)C)cc2)cc1` (tested in a mixture with another compound): the growth is -89.2% (active).

Turning to `Cc1ccc2nc(-[n+]3cc4ccccc4cc3C)ccc2c1`, the growth is 46.6% (inactive).

Turning to `COC(=O)[C@@]12OC[C@]34[C@H]([C@@H](O)[C@@H]1O)[C@@]1(C)[C@H](O)C(=O)C=C(C)[C@@H]1C[C@H]3OC(=O)C(OC(C)=O)[C@@H]24` (stereo not given in full), the growth is -84.1% (active).

For `Cn1c2ccccc2c2nnc(N/N=C/c3ccccn3)nc21`, the growth is 1.32% (active).

In the case of `O=C(/C=C\c1cc(Br)ccc1O)/C=C/c1cc(Br)ccc1O`, the growth was -95.6% (active).

On to `N#CC1C(=O)SC2c3ccccc3C(=O)c3ccccc3C12` (stereo not given), for which the growth is 95.3% (inactive).

Take `CC1(C)CC([P+](c2ccccc2)(c2ccccc2)c2ccccc2)=NN1`: the growth was 43.1% (inactive).

As for `CC(=O)C(=Cc1ccc(C=C(C(C)=O)C(C)=O)cc1)C(C)=O`, the growth was -97.8% (active).

As for `O=C(Nc1ccccc1)c1cc(Cl)ccc1O`, the growth was 79.8% (inactive).

Turning to `CCC(CC)COC(=O)c1ccc(O)c(O)c1`, the growth was 69.2% (inactive).

For `Oc1c(Br)cc(Cl)cc1C(c1cc(Cl)cc(Br)c1O)C(Cl)(Cl)Cl`, the growth is 34.3% (inactive).

Turning to `O=C1c2ccccc2C(=O)c2sc(Nc3ccc(Cl)cc3)nc21`, the growth was -85.8% (active).

For `NC(=O)/C=C/C(=O)c1c(Cl)cccc1Cl`, the growth was -43.5% (active).

Consider `CNC(=O)N/N=C/c1ccc([N+](=O)[O-])o1`, for which the growth is 89.1% (inactive).

For the compound `CN(C)CCOc1ccc2c(c1)C(=O)/C(=C\c1ncc([N+](=O)[O-])n1C)C2`, the growth is -41.9% (active).

As to `C=CCOc1ccc(N=NC(C#N)C#N)cc1`, the growth was 26% (inactive).

In the case of `CN(C)c1ccc(N=Nc2cccc3ccccc23)cc1`, the growth was 96.3% (inactive).

Turning to `COC(=O)c1nc(=S)[nH]c(C(=O)OC)c1C(=O)c1ccc2ccccc2c1`, the growth is 94.7% (inactive).

In the case of `CCOC(=O)c1c(C)[nH]c(CO)c1C`, the growth is 101% (inactive).

Turning to `OC(CNc1ccnc2cc(Cl)ccc12)CNc1ccnc2cc(Cl)ccc12`, the growth is -79.2% (active).

Take `Nc1nc(N)c2c(ccc3c2ccn3Cc2cccc([N+](=O)[O-])c2)n1`: the growth is -83.4% (active).

For the compound `CCCCCCCCCCCCCCNCc1ccccc1`, the growth is 53.3% (inactive).

`COc1cc(/C=C/C(C)=O)ccc1O`: the growth is 104% (inactive).

On to `Cc1ccc2c(ccc3c[n+]4c5ccccc5ccc4n32)c1`, for which the growth is 22.5% (inactive).

Turning to `S=C(N/N=C/c1ccccn1)Nc1ccccn1`, the growth was 5.96% (active).

Consider `COc1ccc(-c2cscc2N)cc1`, for which the growth is 45.7% (inactive).

Regarding `O=C1NC(=O)/C(=C/C=C/c2ccccc2)S1`, the growth is 15.8% (inactive).

Consider `CC(C)(C)c1ccc(O)c(C2CCCCC2)c1`, for which the growth was 104% (inactive).

For the compound `Cc1cc(C(C)(CC(C)C)c2ccc(O)c(C)c2)ccc1O`, the growth was 97% (inactive).

Turning to `Oc1c(Cl)cc(Cl)c2cccnc12`, the growth is 32.5% (inactive) and 39.4% (inactive).

The same assay, now with this note: 100 µM.
For the compound `O=C(Nc1c(Cl)cccc1Cl)Oc1cccc2cccnc12`, the growth was 7.87% (active).
